# Test results from PubChem BioAssay (NCI).
# The panel holds about 79,000 compounds, 15% with a hit somewhere; the sample as a whole holds those more often. Unmarked numbers belong to inactive results. Active and inactive are the calls of the source. Rule as the data show it: active = growth inhibition above about 70%; inactive = the rest.
# Experiment: NCI Yeast Anticancer Drug Screen. Data for the wt1 strain (AID 149);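 also: 0% = growth of vehicle-treated wt1 cultures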
# Conditions: S. cerevisiae wt1 strain (SPY 50644) growth inhibition, active compounds read high
# Procedure: Growth inhibition of yeast strains with defined genetic alterations is measured as a screen for potential anti-cancer activity. Selected strains with alterations in DNA damage repair or cell cycle control were exposed to compounds and growth inhibition was measured relative to vehicle treated controls. The strain used in this assay is wt1
SMILES,growth inhibition (at 1.2 µM),growth inhibition (at 3.7 µM),growth inhibition (at 11.0 µM),growth inhibition (at 33.0 µM),growth inhibition (at 100.0 µM)
Cc1ccc([N+]2=NC(c3ccccc3)=NN(c3ccccc3)C2)cc1,1%,5%,8%,27%,96% (active)
CCOC1=C/C(=N\Nc2ccc([N+](=O)[O-])cc2)CCC1,0%,7%,9%,24%,18%
CCN(CC)CCNc1ccc([N+](=O)[O-])c2nc3ccccc3c(N)c12,-10%,-7%,-13%,-9%,-6%
O=C(COC(=O)c1ccccc1)c1ccc(Br)cc1,2%,-4%,8%,99% (active),97% (active)
CCCCN(CCCC)CCC(O)c1cc2c(Cl)cc(Cl)cc2c2cc(C(F)(F)F)ccc12 (stereo not given),-2%,0%,93% (active),98% (active),96% (active)
CCc1c(Cl)c(C)cc(O)c1Cl,-31%,-18%,-33%,-33%,72% (active)
CCc1c[n+]([O-])c(C)cc1[N+](=O)[O-],0%,-1%,0%,-1%,13%
NC1=NNC2(C(N)=N1)c1ccccc1-c1ccccc12,4%,3%,-4%,12%,97% (active)
